ChEMBL document CHEMBL1157539, “Thousands of chemical starting points for antimalarial lead identification” (Nature, 2010)

Experiments:
Format in all cases: functional
Plasmodium falciparum [1] = assay: GSK_TCMDC: Inhibition of Plasmodium falciparum 3D7 in whole red blood cells, using parasite LDH activity as an index of growth. Test compounds present at 2uM
Plasmodium falciparum [2] = assay: GSK_TCMDC: Inhibition of Plasmodium falciparum Dd2 in whole red blood cells, using parasite LDH activity as an index of growth. Test compounds present at 2uM
HepG2 = assay: GSK_TCMDC: Percent inhibition of human HepG2 cell line. Test compounds present at 10uM.

SMILES: CC(=O)O.CC(C)c1ccc(C2CCN(CCCCNC(=O)c3ccc(NC(=O)c4ccc(C(F)(F)F)cc4)cc3)CC2)c(O)c1
- Inhibition (Plasmodium falciparum [1]): 99%
- Inhibition (Plasmodium falciparum [2]): 100%
- Inhibition (HepG2): 47%

SMILES: CCCNC(=O)c1cncc(-c2ccc(CNC3Cc4ccccc4C3)cc2)c1.O=C(O)C(F)(F)F
- Inhibition (Plasmodium falciparum [1]): 97%
- Inhibition (Plasmodium falciparum [2]): 21%
- Inhibition (HepG2): 9%

SMILES: CC(C)(CNCc1ccc(F)c(F)c1)c1nc(-c2ccc(Cl)c(O)c2)c(-c2ccncc2)[nH]1.Cl
- Inhibition (Plasmodium falciparum [1]): 100%
- Inhibition (Plasmodium falciparum [2]): 89%
- Inhibition (HepG2): 74%

SMILES: O=C(O)C(F)(F)F.O=c1[nH]ccc2nc(N[C@@H]3CCNC3)nc(Nc3cc(Cl)cc(Cl)c3)c12
- Inhibition (Plasmodium falciparum [1]): 100%
- Inhibition (Plasmodium falciparum [2]): 99%
- Inhibition (HepG2): 99%

SMILES: Br.CCc1ccc(OCCCON2C(=N)N=C(N)NC2(C)C)cc1
- Inhibition (Plasmodium falciparum [1]): 95%
- Inhibition (Plasmodium falciparum [2]): 95%
- Inhibition (HepG2): 64%

SMILES: Fc1cccc(-c2ccc3c(c2)CC(NCc2c[nH]c4cnccc24)C3)c1 (stereo unspecified)
- Inhibition (Plasmodium falciparum [1]): 100%
- Inhibition (Plasmodium falciparum [2]): 68%
- Inhibition (HepG2): 24%

SMILES: COC(=O)c1cc(/C(C)=N/Nc2nc3ccccc3[nH]2)ccc1O
- Inhibition (Plasmodium falciparum [1]): 100%
- Inhibition (Plasmodium falciparum [2]): 75%
- Inhibition (HepG2): 9%

SMILES: N#CC(c1ccc(Br)cc1)c1ccc2c(C(F)(F)F)cc(C(F)(F)F)nc2n1 (stereo unspecified)
- Inhibition (Plasmodium falciparum [1]): 100%
- Inhibition (Plasmodium falciparum [2]): 98%
- Inhibition (HepG2): 75%

SMILES: CCOc1c(CNCCCNc2nc3ccccc3[nH]2)cc(Br)cc1OC.Cl
- Inhibition (Plasmodium falciparum [1]): 99%
- Inhibition (Plasmodium falciparum [2]): 0%
- Inhibition (HepG2): 29%

SMILES: COc1ccc(-c2nc3ccc(C)nc3nc2-c2ccc(OC)cc2)cc1
- Inhibition (Plasmodium falciparum [1]): 91%
- Inhibition (Plasmodium falciparum [2]): 0%
- Inhibition (HepG2): 4%

SMILES: COc1ccc(CNC2CCN(c3ccc(NC(=O)c4cccc(Cl)c4)cc3)CC2)cc1OC
- Inhibition (Plasmodium falciparum [1]): 96%
- Inhibition (Plasmodium falciparum [2]): 13%
- Inhibition (HepG2): 26%

SMILES: CO/C(=C\C=C\c1cc2cc(Cl)c(Cl)cc2[nH]1)C(=O)NCCCN(C)CCN(C)c1ccccc1
- Inhibition (Plasmodium falciparum [1]): 96%
- Inhibition (Plasmodium falciparum [2]): 59%
- Inhibition (HepG2): 38%

SMILES: CC(=O)Nc1nc(C(=O)Nc2ccc(-c3cccc(-c4nc5cc(C(F)(F)F)ccc5[nH]4)c3)cc2)cs1
- Inhibition (Plasmodium falciparum [1]): 100%
- Inhibition (Plasmodium falciparum [2]): 97%
- Inhibition (HepG2): 79%

SMILES: Cc1c(Oc2ccc(-n3ccnc3)cc2)ncnc1N1CCC2(CC1)CNCc1ccccc12.O=C(O)C(F)(F)F
- Inhibition (Plasmodium falciparum [1]): 95%
- Inhibition (Plasmodium falciparum [2]): 58%
- Inhibition (HepG2): 26%

SMILES: CCN(CC)CCN(Cc1ccc(-c2ccc(C(F)(F)F)cc2)cc1)C(=O)Cn1c(CCc2cccc(F)c2F)nc(=O)c2cc(C)ccc21.O=C(O)C(O)C(O)C(=O)O
- Inhibition (Plasmodium falciparum [1]): 95%
- Inhibition (Plasmodium falciparum [2]): 43%
- Inhibition (HepG2): 19%

SMILES: COCCNCc1cccc(-c2cc3nccc(Nc4ccc(Oc5ccccc5)cc4)c3cc2Cl)c1
- Inhibition (Plasmodium falciparum [1]): 99%
- Inhibition (Plasmodium falciparum [2]): 99%
- Inhibition (HepG2): 0%

SMILES: Cc1ccc(-c2ccc(Cl)cc2Oc2cnc(N)nc2N)o1
- Inhibition (Plasmodium falciparum [1]): 100%
- Inhibition (Plasmodium falciparum [2]): 3%
- Inhibition (HepG2): 15%

SMILES: CN(Cc1ccc(-c2ccc(C(F)(F)F)cc2)cc1)C(=O)Cn1c(CCc2cccc(F)c2F)cc(=O)c2ccc(OCC3CCCN3C)cc21.O=C(O)C(O)C(O)C(=O)O (stereo unspecified)
- Inhibition (Plasmodium falciparum [1]): 87%
- Inhibition (Plasmodium falciparum [2]): 37%
- Inhibition (HepG2): 100%

SMILES: COc1ccc(CN(C)CCCCc2ccc(NC(=O)COc3cccc4sc5ccccc5c(=O)c34)cc2)cc1OC.O=C(O)C(=O)O
- Inhibition (Plasmodium falciparum [1]): 100%
- Inhibition (Plasmodium falciparum [2]): 84%
- Inhibition (HepG2): 26%

SMILES: COc1cc2c(cc1CCNCCCCNCCc1cc3c(cc1OC)CCCC3)CCCC2.CS(=O)(=O)O
- Inhibition (Plasmodium falciparum [1]): 100%
- Inhibition (Plasmodium falciparum [2]): 36%
- Inhibition (HepG2): 100%

SMILES: CCC1(CC)C(=O)N=C(N2CCCCC2)N(C)C1=O
- Inhibition (Plasmodium falciparum [1]): 89%
- Inhibition (Plasmodium falciparum [2]): 66%
- Inhibition (HepG2): 0%

SMILES: COc1cccc(C(=O)C2CC2CN(C)CC(O)c2cc(C)c(OC)cc2C)c1.O=C(O)C(F)(F)F (stereo unspecified)
- Inhibition (Plasmodium falciparum [1]): 88%
- Inhibition (Plasmodium falciparum [2]): 73%
- Inhibition (HepG2): 8%

SMILES: COc1ccccc1CCNc1nc(C)cc(N[C@@H](Cc2ccccc2)C(=O)NCCc2ccccc2)n1.O=C(O)C(F)(F)F
- Inhibition (Plasmodium falciparum [1]): 100%
- Inhibition (Plasmodium falciparum [2]): 89%
- Inhibition (HepG2): 16%

SMILES: CCN(CCNC(=O)C1CCN(c2cc(-c3cccc(C)c3)ncn2)CC1)Cc1ccccc1
- Inhibition (Plasmodium falciparum [1]): 83%
- Inhibition (Plasmodium falciparum [2]): 72%
- Inhibition (HepG2): 24%

SMILES: O=[N+]([O-])c1cccc(-c2ccc(C=NNc3cc(N4CCCC4)nc(N4CCCC4)n3)o2)c1
- Inhibition (Plasmodium falciparum [1]): 100%
- Inhibition (Plasmodium falciparum [2]): 67%
- Inhibition (HepG2): 0%

SMILES: CCn1c(CN2CCC(C)CC2)nc2cc(NC(=O)c3cccs3)ccc21
- Inhibition (Plasmodium falciparum [1]): 91%
- Inhibition (Plasmodium falciparum [2]): 95%
- Inhibition (HepG2): 40%

SMILES: Cc1cc(=NN=Cc2ccccc2)c2cc(C(F)(F)F)ccc2[nH]1
- Inhibition (Plasmodium falciparum [1]): 100%
- Inhibition (Plasmodium falciparum [2]): 97%
- Inhibition (HepG2): 30%
